# Records with an inconclusive call do not appear. Where a call stands in place of a potency, no number is given. Activity calls are given as the source filed them. Calls follow the shape of the full dose curve.
# Molecular target: Acetylcholinesterase (Homo sapiens) (UniProt P22303)
# Experiment: Acetylcholinesterase (AChE) small molecule antagonists: fluorescence cell-based qHTS assay (AID 1347398); also: nearly all actives have a fitted effect of over 50% in size
# Details: SH-SY5Y cells; Potency: AChE activity; outcome: AChE activity; series mostly up to 115 µM
# In short: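 Using neuroblastoma SH-SY5Y cells as the enzyme source, test chemicals are preincubated 30 min at 37 C; AChE-driven acetylthiocholine cleavage is then quantified by thiocholine-dependent Thiolite Green fluorescence after 40 min at room temperature.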
# Acetylcholinesterase (Homo sapiens), sequence (P22303 whole entry, looked up): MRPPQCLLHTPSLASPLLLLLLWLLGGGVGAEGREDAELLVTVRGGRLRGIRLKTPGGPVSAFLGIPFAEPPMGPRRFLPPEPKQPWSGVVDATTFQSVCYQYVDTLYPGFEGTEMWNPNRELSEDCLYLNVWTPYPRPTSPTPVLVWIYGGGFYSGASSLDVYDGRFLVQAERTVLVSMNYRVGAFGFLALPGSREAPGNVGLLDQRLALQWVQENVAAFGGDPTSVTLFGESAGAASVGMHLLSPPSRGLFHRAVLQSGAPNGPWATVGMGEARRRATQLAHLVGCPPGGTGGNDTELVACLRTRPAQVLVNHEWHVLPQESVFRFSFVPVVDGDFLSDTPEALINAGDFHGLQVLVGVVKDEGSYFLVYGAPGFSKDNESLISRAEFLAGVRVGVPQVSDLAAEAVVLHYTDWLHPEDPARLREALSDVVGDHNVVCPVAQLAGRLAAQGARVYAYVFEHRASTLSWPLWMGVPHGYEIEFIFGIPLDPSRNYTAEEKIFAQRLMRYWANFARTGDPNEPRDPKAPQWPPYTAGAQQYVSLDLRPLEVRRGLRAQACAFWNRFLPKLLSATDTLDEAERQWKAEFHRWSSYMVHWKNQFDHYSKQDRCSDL
row,Structure (SMILES),Potency
1,Nc1ccc(N)c2c1C(=O)c1ccccc1C2=O,inactive
2,Cc1cc(=O)[nH]c(=O)[nH]1,inactive
3,COc1ccccc1NC(=O)CC(C)=O,inactive
4,CC(C)(O)CCC(C)(C)O,inactive
5,COC(=O)C(C)Oc1ccc(Oc2ncc(C(F)(F)F)cc2Cl)cc1 (centres undefined),inactive
6,Cc1cccc2c1ccc1ccccc12,inactive
7,COC(=O)CCC(=O)OC,inactive
8,CC[C@H](C)C(=O)O[C@H]1C[C@H](O)C=C2C=C[C@H](C)[C@H](CC[C@@H](O)C[C@@H](O)CC(=O)O)[C@H]21,inactive
9,CCC(=O)O[C@H]1[C@H](O[C@@H]2[C@@H](C)[C@H](O[C@H]3C[C@@](C)(OC)[C@@H](O)[C@H](C)O3)[C@@H](C)C(=O)O[C@H](CC)[C@@](C)(O)[C@H](O)[C@@H](C)C(=O)[C@H](C)C[C@@]2(C)O)O[C@H](C)C[C@@H]1N(C)C,inactive
10,C#CC(C)(CC)OC(=O)c1ccccc1C(=O)O (centres undefined),inactive
11,Nc1cc(Cl)cc(S(=O)(=O)O)c1O,inactive
12,CC(C)(O)C(=O)c1ccccc1,inactive
13,CCCCC/C(C=O)=C\c1ccccc1,inactive
14,CC(C)(O)c1ccc(CNC(=O)c2cccnc2Oc2ccc3nonc3c2)cc1,inactive
15,CCCCCCCCCCCCCCCCCCOCC(O)CO (centres undefined),inactive
16,Nc1cc(=O)[nH]c(N)n1,inactive
17,CCOC(=O)O[C@]1(C(=O)OCCl)CC[C@H]2[C@@H]3CCC4=CC(=O)C=C[C@]4(C)[C@H]3[C@@H](O)C[C@@]21C,inactive
18,CC(CC(=O)O)CC(C)(C)C (centres undefined),inactive
19,NC(=O)Nc1nc2ccccc2[nH]1,inactive
